Measured values as given in the supplement of paper PMC11732987, “Enantioselective OTUD7B fragment discovery through chemoproteomics screening and high-throughput optimisation” (Communications Chemistry, 2025).

Key:
Assay in all cases: log2 ratio of Biotin-Ahx-Ub-VS probe labelling (fragment/DMSO); higher = less target engagement (more negative = stronger competition), active = hit call of the paper (q ≤ 0.05, log2 ratio ≤ -1)
Conditions in all cases: compound concentration: 200 uM; treatment time: 3 h
[1] = target: T1, USP19 (UniProt O94966)
T1 sequence (whole entry): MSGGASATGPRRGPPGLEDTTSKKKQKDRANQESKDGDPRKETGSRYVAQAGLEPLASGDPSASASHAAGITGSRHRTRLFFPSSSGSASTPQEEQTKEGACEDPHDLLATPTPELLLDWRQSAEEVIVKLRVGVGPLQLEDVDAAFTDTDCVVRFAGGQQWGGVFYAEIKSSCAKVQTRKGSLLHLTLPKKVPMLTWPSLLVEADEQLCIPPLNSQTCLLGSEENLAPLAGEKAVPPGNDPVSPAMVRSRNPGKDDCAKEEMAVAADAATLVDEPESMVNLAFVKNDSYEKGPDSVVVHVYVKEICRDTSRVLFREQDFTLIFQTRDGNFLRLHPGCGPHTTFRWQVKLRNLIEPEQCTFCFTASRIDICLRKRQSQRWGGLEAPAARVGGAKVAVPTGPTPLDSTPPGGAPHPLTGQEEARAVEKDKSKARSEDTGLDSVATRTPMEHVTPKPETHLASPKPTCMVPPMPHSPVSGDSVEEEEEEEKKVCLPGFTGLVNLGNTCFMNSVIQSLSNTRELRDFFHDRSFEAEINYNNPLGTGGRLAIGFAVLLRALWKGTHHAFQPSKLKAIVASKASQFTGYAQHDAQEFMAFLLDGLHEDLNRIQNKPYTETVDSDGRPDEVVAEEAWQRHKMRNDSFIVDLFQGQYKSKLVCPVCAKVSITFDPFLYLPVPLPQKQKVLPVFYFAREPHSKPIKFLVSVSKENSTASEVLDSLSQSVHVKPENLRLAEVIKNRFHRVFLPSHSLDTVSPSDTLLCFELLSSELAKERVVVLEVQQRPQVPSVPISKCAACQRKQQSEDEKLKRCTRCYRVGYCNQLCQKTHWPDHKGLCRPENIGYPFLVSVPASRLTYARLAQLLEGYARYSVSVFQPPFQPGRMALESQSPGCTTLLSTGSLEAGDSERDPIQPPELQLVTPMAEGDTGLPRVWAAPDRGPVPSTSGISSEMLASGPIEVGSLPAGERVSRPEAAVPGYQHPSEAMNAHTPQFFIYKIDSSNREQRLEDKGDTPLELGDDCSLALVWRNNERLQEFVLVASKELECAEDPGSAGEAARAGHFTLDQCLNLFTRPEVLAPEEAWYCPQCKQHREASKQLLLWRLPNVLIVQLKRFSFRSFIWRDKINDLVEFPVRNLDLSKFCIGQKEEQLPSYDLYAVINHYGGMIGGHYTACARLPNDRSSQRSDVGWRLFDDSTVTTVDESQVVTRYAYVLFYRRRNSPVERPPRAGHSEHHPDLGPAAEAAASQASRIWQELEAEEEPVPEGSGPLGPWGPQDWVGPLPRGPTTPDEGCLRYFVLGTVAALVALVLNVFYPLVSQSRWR
How it was run: (§1)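 HEK293T lysate in Tris/CHAPS/IGEPAL buffer with protease inhibitors (495 µg per sample) was given fragment at 200 µM or vehicle for 3 h, in triplicate. It then received Biotin-Ahx-Ub-VS at 0.5 µM final for 1 h. Labelled DUBs were NeutrAvidin-enriched, digested with LysC and trypsin, and run by diaPASEF LC-MS/MS. Values are average log2 fragment/vehicle ratios by unpaired t-test on global-median-normalised Spectronaut quantities of proteins with ≥2 unique peptides.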

[2] = target: T2, USP22 (UniProt Q9UPT9)
T2 sequence (whole entry): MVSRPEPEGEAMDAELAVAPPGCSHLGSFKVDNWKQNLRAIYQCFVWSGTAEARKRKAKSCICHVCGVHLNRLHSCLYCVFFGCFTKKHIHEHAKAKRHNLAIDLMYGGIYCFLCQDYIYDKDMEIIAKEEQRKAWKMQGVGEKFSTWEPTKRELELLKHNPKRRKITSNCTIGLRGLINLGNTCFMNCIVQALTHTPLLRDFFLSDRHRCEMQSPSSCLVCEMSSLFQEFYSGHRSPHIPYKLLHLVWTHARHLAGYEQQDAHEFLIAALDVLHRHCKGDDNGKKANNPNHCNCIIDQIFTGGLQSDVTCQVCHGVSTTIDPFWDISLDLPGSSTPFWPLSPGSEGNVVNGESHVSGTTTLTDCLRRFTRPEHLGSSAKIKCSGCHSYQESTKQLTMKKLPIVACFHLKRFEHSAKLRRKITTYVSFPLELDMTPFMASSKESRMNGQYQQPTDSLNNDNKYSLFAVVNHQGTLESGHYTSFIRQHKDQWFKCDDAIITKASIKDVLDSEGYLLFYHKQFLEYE
How it was run: as §1

[3] = target: USP24 (UniProt Q9UPU5)
How it was run: as §1

[4] = target: T3, USP25 (UniProt Q9UHP3)
T3 sequence (whole entry): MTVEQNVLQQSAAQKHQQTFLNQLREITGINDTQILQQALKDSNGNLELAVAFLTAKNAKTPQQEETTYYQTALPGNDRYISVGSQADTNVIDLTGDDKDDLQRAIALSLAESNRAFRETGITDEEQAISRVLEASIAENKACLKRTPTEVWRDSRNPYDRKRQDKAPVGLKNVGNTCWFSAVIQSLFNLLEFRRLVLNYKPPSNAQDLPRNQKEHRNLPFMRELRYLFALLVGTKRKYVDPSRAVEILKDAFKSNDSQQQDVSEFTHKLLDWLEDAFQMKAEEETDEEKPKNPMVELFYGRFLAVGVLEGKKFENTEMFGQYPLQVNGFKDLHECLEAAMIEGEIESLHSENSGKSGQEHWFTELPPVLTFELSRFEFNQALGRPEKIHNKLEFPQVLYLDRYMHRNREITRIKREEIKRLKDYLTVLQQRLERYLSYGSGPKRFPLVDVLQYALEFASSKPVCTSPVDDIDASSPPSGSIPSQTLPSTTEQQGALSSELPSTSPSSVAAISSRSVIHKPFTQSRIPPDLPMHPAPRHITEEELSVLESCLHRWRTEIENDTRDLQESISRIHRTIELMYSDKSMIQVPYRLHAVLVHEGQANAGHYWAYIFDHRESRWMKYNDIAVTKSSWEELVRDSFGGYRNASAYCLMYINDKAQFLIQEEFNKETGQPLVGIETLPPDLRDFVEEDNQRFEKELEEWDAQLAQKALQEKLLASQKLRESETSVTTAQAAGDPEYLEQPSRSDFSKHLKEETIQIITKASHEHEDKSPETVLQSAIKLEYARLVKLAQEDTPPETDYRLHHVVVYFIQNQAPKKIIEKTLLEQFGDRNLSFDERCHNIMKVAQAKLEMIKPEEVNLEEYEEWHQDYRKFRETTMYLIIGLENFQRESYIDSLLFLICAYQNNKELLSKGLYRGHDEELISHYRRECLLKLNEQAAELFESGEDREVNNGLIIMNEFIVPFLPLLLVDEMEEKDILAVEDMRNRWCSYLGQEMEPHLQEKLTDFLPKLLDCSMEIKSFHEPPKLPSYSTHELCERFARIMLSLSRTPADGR
How it was run: as §1

[5] = target: T4, USP28 (UniProt Q96RU2)
T4 sequence (whole entry): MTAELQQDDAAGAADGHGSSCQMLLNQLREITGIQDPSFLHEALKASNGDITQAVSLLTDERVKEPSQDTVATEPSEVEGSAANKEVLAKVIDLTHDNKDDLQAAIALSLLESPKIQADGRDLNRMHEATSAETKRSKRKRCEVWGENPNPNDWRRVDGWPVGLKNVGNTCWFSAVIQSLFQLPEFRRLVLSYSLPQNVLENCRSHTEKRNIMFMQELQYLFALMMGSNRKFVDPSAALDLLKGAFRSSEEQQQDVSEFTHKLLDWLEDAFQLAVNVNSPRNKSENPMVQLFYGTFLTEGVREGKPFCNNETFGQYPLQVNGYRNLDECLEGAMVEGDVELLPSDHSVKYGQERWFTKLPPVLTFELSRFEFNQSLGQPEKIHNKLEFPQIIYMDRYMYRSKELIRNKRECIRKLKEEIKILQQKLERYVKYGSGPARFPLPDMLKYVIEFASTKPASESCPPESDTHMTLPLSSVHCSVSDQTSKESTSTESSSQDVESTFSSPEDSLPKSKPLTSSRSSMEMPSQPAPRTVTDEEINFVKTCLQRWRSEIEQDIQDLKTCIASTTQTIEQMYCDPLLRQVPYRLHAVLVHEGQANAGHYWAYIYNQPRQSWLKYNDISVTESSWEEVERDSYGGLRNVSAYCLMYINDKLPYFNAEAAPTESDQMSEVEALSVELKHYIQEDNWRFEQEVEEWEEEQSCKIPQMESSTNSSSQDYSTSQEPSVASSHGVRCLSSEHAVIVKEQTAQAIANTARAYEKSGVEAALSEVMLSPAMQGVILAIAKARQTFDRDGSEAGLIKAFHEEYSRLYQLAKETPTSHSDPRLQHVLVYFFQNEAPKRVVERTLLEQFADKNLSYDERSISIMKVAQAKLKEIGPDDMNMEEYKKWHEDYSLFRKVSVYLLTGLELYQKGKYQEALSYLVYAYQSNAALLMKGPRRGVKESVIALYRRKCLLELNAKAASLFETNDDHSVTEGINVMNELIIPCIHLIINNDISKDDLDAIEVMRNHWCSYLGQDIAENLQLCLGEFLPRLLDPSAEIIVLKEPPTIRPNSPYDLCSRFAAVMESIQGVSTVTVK
How it was run: as §1

Measured: log2 ratio of Biotin-Ahx-Ub-VS probe labelling

Chain of USP24 (Q9UPU5 whole entry): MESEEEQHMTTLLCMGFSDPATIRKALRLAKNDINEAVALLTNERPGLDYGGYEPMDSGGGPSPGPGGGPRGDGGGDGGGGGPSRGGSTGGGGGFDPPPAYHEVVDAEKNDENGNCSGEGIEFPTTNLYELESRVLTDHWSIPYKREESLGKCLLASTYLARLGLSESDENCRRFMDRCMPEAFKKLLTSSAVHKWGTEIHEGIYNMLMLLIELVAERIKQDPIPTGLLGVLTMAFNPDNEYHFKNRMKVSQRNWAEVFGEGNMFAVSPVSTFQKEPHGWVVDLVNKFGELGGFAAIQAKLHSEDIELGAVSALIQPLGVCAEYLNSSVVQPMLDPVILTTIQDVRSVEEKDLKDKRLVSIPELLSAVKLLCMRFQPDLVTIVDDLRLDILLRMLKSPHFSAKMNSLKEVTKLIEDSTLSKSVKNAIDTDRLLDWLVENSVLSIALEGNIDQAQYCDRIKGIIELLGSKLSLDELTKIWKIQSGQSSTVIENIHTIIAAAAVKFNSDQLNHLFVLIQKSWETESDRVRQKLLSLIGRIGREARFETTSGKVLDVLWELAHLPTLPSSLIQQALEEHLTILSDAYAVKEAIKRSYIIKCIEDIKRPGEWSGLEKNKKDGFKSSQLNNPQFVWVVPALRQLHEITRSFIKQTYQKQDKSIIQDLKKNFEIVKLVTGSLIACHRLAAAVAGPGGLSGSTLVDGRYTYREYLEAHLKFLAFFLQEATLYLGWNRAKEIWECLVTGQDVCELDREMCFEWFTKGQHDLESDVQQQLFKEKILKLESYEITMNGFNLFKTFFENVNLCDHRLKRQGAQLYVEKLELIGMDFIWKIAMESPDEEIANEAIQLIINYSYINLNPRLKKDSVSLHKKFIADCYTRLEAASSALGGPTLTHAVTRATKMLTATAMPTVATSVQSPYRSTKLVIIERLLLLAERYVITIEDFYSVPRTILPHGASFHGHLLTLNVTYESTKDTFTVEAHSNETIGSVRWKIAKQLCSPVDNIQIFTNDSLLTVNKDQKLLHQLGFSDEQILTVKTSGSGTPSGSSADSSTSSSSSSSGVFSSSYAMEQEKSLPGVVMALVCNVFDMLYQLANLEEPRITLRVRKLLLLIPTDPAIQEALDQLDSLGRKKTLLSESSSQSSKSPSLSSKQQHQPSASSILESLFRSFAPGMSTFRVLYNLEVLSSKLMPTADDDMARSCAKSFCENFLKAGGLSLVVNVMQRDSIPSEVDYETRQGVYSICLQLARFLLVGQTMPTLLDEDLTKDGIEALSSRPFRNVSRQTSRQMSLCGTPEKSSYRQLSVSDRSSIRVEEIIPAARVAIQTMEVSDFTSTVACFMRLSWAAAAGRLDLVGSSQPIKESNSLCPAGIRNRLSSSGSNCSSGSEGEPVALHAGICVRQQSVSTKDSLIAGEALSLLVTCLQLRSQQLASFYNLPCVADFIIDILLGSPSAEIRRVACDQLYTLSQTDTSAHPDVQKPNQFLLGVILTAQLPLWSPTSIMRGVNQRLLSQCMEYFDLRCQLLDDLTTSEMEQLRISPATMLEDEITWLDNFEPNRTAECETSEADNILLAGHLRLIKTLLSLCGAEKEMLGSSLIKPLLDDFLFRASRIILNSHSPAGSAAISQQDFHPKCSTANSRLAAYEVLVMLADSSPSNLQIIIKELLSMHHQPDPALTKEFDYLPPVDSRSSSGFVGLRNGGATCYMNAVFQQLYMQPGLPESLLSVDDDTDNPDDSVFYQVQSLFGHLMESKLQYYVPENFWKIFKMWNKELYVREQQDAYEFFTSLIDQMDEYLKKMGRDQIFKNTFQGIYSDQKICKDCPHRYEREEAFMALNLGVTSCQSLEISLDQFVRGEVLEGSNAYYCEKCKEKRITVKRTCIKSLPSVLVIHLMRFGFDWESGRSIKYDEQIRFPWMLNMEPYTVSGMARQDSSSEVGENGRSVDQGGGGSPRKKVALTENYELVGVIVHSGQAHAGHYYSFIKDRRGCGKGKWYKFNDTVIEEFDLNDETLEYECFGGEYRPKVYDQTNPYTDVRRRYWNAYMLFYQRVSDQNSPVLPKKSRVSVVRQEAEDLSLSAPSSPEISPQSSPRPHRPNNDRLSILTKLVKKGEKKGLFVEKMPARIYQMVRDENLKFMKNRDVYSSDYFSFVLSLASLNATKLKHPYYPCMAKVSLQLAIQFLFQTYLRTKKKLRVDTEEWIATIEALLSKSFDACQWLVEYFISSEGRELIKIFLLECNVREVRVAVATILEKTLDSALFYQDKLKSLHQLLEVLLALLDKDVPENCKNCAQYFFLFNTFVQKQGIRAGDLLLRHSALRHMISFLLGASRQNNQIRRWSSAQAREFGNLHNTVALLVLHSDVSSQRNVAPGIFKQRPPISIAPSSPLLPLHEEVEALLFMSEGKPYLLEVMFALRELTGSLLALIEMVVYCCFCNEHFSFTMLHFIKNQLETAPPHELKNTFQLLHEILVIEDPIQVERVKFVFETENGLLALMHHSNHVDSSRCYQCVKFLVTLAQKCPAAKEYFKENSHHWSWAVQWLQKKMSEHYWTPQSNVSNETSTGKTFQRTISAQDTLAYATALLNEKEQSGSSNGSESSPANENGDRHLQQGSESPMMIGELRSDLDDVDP

Cc1nc(-c2cccc(NC(=O)CCl)c2)cs1
inactive: [1] -0.375 | [2] -0.0833 | [3] -0.903 | [4] -0.554 | [5] -0.634
